# Potency and affinity values are given separately. Results filed as inconclusive are left out. Entries that show only a call come without a potency. The source made the active and inactive calls.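 The calls were made as follows, unless noted: active = a fitted half-maximal concentration no higher than twice the top valid tested dose, with signal falling as cells die; inconclusive = flat curve between -70% and -30%, or poor fit; inactive = the rest, including signal rising instead of falling.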
# Key:
# [1] = viability loss in HepG2 hepatoma cells – cell-based, cherry-picks, set 2, cytotoxicity control, dose response (AID 687002;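 active = a dose-response fit showing signal loss, with half-maximal concentration no higher than twice the top tested dose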)
# [2] = viability loss in HeLa cells – cell-based, ATP luminescence, cherry-pick samples, cytotoxicity control, dose response (AID 687004)
# [3] = PAX8 transcriptional activity inhibition in RMG-I – RMG-I cells, luciferase, cherry-pick, dose response (AID 687027;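 active = every replicate test run called active, with the signal dropping as expected and potency within twice the top valid dose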)
# [4] = RMG-1 ovarian cancer cell viability loss – cherry-pick, dose response (AID 687029;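 active = signal drop whose fitted half-maximal concentration is at most twice the top valid dose, in every test run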;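 also: cells exposed to compound for 96 hours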)
# [5] = IOSE-T80 viability loss, PAX8-independent line – cell-based, cherry-pick, selectivity assay for PAX8 inhibitor project, dose response (AID 687032;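 active = fitted half-maximal concentration for viability loss no higher than twice the top valid dose, in every repeat run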;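 also: cells exposed to compound for 96 h before reading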)
# [6] = CMV-driven luciferase expression suppression in HEK293 – cell-based, luminescence, dry powder, counter-screen for Pax8 inhibitor project, dose response (AID 743020;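 active = signal-lowering compounds whose fitted half-maximal concentration is at or below twice the top tested dose in every run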;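 also: HEK293 cells stably expressing the CMV luciferase reporter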)
# [7] = general cell-killing toxicity readout – plate reader, dry powder samples, cytotoxicity control for PAX8 inhibitor project, dose response (AID 743021; call rule not given here)
# [8] = IGROV1 cell killing – plate reader, dry powder samples, PAX8 inhibitor project, dose response (AID 743043; call rule not given here;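 also: more negative means fewer viable cells or more cytotoxicity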)
# [9] = OVCAR-3 cell viability loss – plate reader, dry powder samples, PAX8 inhibitor project, dose response (AID 743044; call rule not given here); conditions: max activity: at 35 µM, hits give low values unless noted
# [10] = toxicity toward immortalized ovarian surface epithelium – cell-based, plate reader, dry powder samples, cytotoxicity control for PAX8 inhibitor project, dose response (AID 743045; call rule not given here;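 also: more negative values mean more cell killing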)
# [11] = A2780 cell killing – plate reader, dry powder samples, cytotoxicity control, dose response (AID 743046; call rule not given here)
# [12] = OVCAR8 cell viability loss – plate reader, dry powder samples, PAX8 project, dose response (AID 743197; call rule not given here)
compound,measurement,setting,value
CCc1ccc(C(=O)NC(=S)NCc2cccnc2)cc1,outcome,[1],inactive
same,outcome,[2],inactive
S=C(Nc1cccc(Cl)c1)Nc1ccccc1Oc1ccccc1,outcome,[1],inactive
same,outcome,[2],inactive
COCC(=O)Nc1ccc2c(c1)C(=O)N(C)C[C@H](OC)[C@@H](C)CN(C(=O)c1ccccc1)[C@@H](C)CO2,outcome,[1],inactive
same,outcome,[2],inactive
O=C(C[C@H]1CC[C@@H]2[C@H](COC[C@@H](O)CN2C(=O)c2cnccn2)O1)NCc1ccc(Oc2ccccc2)cc1,outcome,[1],inactive
same,outcome,[2],inactive
Cc1ccc(C(=O)NC(=S)Nc2ccccc2N2CCCC2)cc1[N+](=O)[O-],outcome,[1],inactive
same,outcome,[2],inactive
S=C(NCc1ccccc1)NCC1COc2ccccc2O1 (configuration not stated),outcome,[1],inactive
same,outcome,[2],inactive
COc1ccc(C(=O)NC(=S)Nc2ccccc2N2CCCCC2)cc1[N+](=O)[O-],outcome,[1],inactive
same,outcome,[2],inactive
COC(=O)C1=C(C)N(CC(C)C)C(=S)NC1c1cccc(F)c1 (configuration not stated),outcome,[1],inactive
same,outcome,[2],inactive
CC(C)CC1(C)N=C(c2ccccc2)C(=S)N1 (configuration not stated),outcome,[1],inactive
same,outcome,[2],inactive
COc1cccc(C(=O)NC(=S)Nc2ccccc2N2CCOCC2)c1,outcome,[1],inactive
same,outcome,[2],inactive
C[C@H](CO)N1C[C@H](C)[C@H](CN(C)C(=O)Nc2ccc3c(c2)OCO3)Oc2ncc(C#CC(C)(C)O)cc2C1=O,outcome,[1],inactive
same,outcome,[2],inactive
Cc1ccc(C(=O)NC(=S)Nc2ccc(N3CCOCC3)cc2)cc1,outcome,[1],inactive
same,outcome,[2],inactive
Fc1ccccc1NC(=S)NCCc1cccc(Cl)c1,outcome,[1],inactive
same,outcome,[2],inactive
O=C(NC(=S)NCC1COc2ccccc2O1)c1ccc(Cl)cc1 (configuration not stated),outcome,[1],inactive
same,outcome,[2],inactive
CCC(=O)N(C)C[C@@H]1Oc2cc(C#CC(C)(C)O)ccc2S(=O)(=O)N([C@@H](C)CO)C[C@H]1C,outcome,[1],inactive
same,outcome,[2],inactive
COC(=O)C1=C(C)N(Cc2ccc(F)cc2)C(=S)NC1c1cccc(F)c1 (configuration not stated),outcome,[1],inactive
same,outcome,[2],inactive
Cc1cc(C)c2nc(N3CCN(C(=O)c4cccs4)CC3)sc2c1,outcome,[1],inactive
same,outcome,[2],inactive
COC(=O)C1=C(C)N(Cc2ccc(F)cc2)C(=S)NC1c1cccc(Cl)c1 (configuration not stated),outcome,[1],inactive
same,outcome,[2],inactive
COc1cccc(NC(=S)NC(=O)Cc2ccc(Cl)cc2)c1,outcome,[1],inactive
same,outcome,[2],inactive
COC(=O)C1=C(C)N(Cc2ccc(Cl)cc2)C(=S)NC1c1ccc(Br)cc1 (configuration not stated),outcome,[1],inactive
same,outcome,[2],inactive
COC(=O)C1=C(C)N(Cc2ccccc2)C(=S)NC1c1ccc(Br)cc1 (configuration not stated),outcome,[1],inactive
same,outcome,[2],inactive
O=C(COC(=O)CCC1CCCC1)Nc1nc2c(F)c(F)c(F)cc2s1,outcome,[1],inactive
same,outcome,[2],inactive
COC(=O)C1=C(C)N(Cc2ccc(F)cc2)C(=S)NC1c1ccccc1 (configuration not stated),outcome,[1],inactive
same,outcome,[2],inactive
COC(=O)C1=C(C)N(Cc2ccc(Br)cc2)C(=S)NC1c1cccc(Cl)c1 (configuration not stated),outcome,[1],inactive
same,outcome,[2],inactive
CCOc1ccc(CNC(=S)NCc2ccc(OCC)cc2)cc1,outcome,[1],inactive
same,outcome,[2],inactive
COC(=O)C1=C(C)N(Cc2ccccc2)C(=S)NC1c1cccc(OC)c1 (configuration not stated),outcome,[1],inactive
same,outcome,[2],inactive
Cc1ccccc1NC(=S)NC(=O)CCc1ccccc1,outcome,[1],inactive
same,outcome,[2],inactive
S=C(NCCCc1ccccc1)Nc1ccccc1,outcome,[1],inactive
same,outcome,[2],inactive
COc1ccccc1NC(=S)NCc1ccccc1Cl,outcome,[1],inactive
same,outcome,[2],inactive
S=C(Nc1ccccc1)Nc1cc(Cl)ccc1Oc1ccccc1,outcome,[1],inactive
same,outcome,[2],inactive
O=C(C1CCOCC1)N1CC[C@@H]2[C@@H](CO)Nc3ccc(Br)cc3[C@@H]21,outcome,[1],inactive
same,outcome,[2],inactive
COC(=O)C1=C(C)N(Cc2ccc(Cl)cc2)C(=S)NC1c1ccc(OC)cc1 (configuration not stated),outcome,[1],inactive
same,outcome,[2],inactive
CC=Cc1ccc2n(c1=O)C[C@@H]1[C@@H](CO)[C@H](C(=O)N3CCc4ccccc4C3)N(C(=O)C3CC3)[C@H]21 (mixture of isomers),outcome,[1],inactive
same,outcome,[2],inactive
Cc1csc(NC(=O)C(C)Oc2ccc(Br)cc2)n1 (configuration not stated),outcome,[3],inactive
same,outcome,[4],inactive
same,outcome,[5],inactive
same,outcome,[6],inactive
same,outcome,[7],inactive
Cn1cc(/C=C(\C(=O)O)C(C(=O)O)=C2CCCCC2)c2ccccc21,outcome,[3],inactive
same,outcome,[4],inactive
same,outcome,[5],inactive
same,outcome,[6],inactive
same,outcome,[7],inactive
Cc1ccccc1Cn1cnc2ccccc2c1=O,outcome,[3],inactive
same,outcome,[4],inactive
same,outcome,[5],inactive
same,outcome,[6],inactive
same,outcome,[7],inactive
COCCNC(=O)C/C(C)=N/NC(=O)C(=O)NC1CCCCC1,outcome,[3],inactive
same,outcome,[4],inactive
same,outcome,[5],inactive
same,outcome,[6],inactive
same,outcome,[7],inactive
COc1ccccc1/C=N/NC(=S)NCc1ccco1,outcome,[1],inactive
same,outcome,[2],inactive
Cc1ccc(NC(=S)N(CCCN2CCOCC2)Cc2ccccn2)cc1,outcome,[3],inactive
same,outcome,[4],inactive
same,outcome,[5],inactive
same,outcome,[6],inactive
c1ccc(COc2ccc(OCCN3CCCCC3)cc2)cc1,outcome,[3],inactive
same,outcome,[4],inactive
same,outcome,[5],inactive
same,outcome,[6],inactive
same,outcome,[7],inactive
C[C@@H]1CN([C@H](C)CO)C(=O)c2cc(C3=CCCCC3)cnc2O[C@H]1CN(C)C(=O)Cc1cccnc1,outcome,[1],inactive
same,outcome,[2],inactive
O=C1/C(=C\c2ccco2)SC(=S)N1c1ccc(O)cc1,outcome,[3],inactive
same,outcome,[4],inactive
same,outcome,[5],inactive
same,outcome,[6],inactive
same,outcome,[7],inactive
O=C(O)CCCNC(=O)C(c1ccccc1)c1ccccc1,outcome,[3],inactive
same,outcome,[4],inactive
same,outcome,[5],inactive
same,outcome,[6],inactive
same,outcome,[7],inactive
O=C(c1ccc2c(c1)OCO2)N1CCN(c2ccc(C(F)(F)F)cn2)CC1,outcome,[3],inactive
same,outcome,[4],inactive
same,outcome,[5],inactive
same,outcome,[6],inactive
same,outcome,[7],inactive
O=C(NC(=S)Nc1ccccc1N1CCCC1)c1ccc([N+](=O)[O-])cc1,outcome,[1],inactive
same,outcome,[2],inactive
COC(=O)C1=C(C)N(Cc2ccc(F)cc2)C(=S)NC1c1cccc(Br)c1 (configuration not stated),outcome,[1],inactive
same,outcome,[2],inactive
O=C(NC(=S)Nc1ccccc1N1CCOCC1)c1ccc(Br)cc1,outcome,[1],inactive
same,outcome,[2],inactive
O=C(NC1CCCCC1)C(c1ccc(F)cc1)N(Cc1ccco1)C(=O)CN1C(=O)c2ccccc2S1(=O)=O (configuration not stated),outcome,[3],inactive
same,outcome,[4],inactive
same,outcome,[5],inactive
same,outcome,[6],inactive
same,outcome,[7],inactive
CC1CCCC(NC(=O)COC(=O)c2ccccc2Sc2ccccc2C#N)C1C (configuration not stated),outcome,[3],inactive
same,outcome,[4],inactive
same,outcome,[5],inactive
same,outcome,[6],inactive
same,outcome,[7],inactive
CCCCNC(=O)/C(=C/c1ccccc1)NC(C)=O,outcome,[3],inactive
same,outcome,[4],inactive
same,outcome,[5],inactive
same,outcome,[6],inactive
same,outcome,[7],inactive
CCOC(=O)NC(=S)Nc1ccc(C(C)(C)C)cc1,outcome,[1],inactive
same,outcome,[2],inactive
CCCCNC(=S)N/N=C/c1ccc(C#N)cc1,outcome,[1],inactive
same,outcome,[2],inactive
C[C@@H]1CN([C@H](C)CO)C(=O)Cc2cc(NC(=O)NC3CCCCC3)ccc2O[C@@H]1CN(C)Cc1ccccc1,outcome,[1],inactive
same,outcome,[2],inactive
Cc1cc(Cl)ccc1NC(=S)NCc1ccc(F)cc1,outcome,[1],inactive
same,outcome,[2],inactive
O=C(NC(=S)Nc1ccccc1N1CCCC1)c1ccccc1[N+](=O)[O-],outcome,[1],inactive
same,outcome,[2],inactive
COc1ccc(CN2C(=O)C(CC(=O)NCCCCc3ccccc3)CC(C(=O)N3CCOCC3)=C2C)cc1 (configuration not stated),outcome,[3],inactive
same,outcome,[4],inactive
same,outcome,[5],inactive
same,outcome,[6],inactive
same,outcome,[7],inactive
Cc1ccc(NC(=O)NC(=O)COc2ccc(Cl)cc2Cl)c(C)c1,outcome,[3],inactive
same,outcome,[4],inactive
same,outcome,[5],inactive
same,outcome,[6],inactive
same,outcome,[7],inactive
Cc1cc(C(=O)NC(=S)Nc2ccccc2N2CCOCC2)ccc1[N+](=O)[O-],outcome,[1],inactive
same,outcome,[2],inactive
CCOc1ccc(C(=O)Nc2ccc(Cc3ccncc3)cc2)cc1Br,outcome,[3],inactive
same,outcome,[4],inactive
same,outcome,[5],inactive
same,outcome,[6],inactive
same,outcome,[7],inactive
O=C(CCCC(=O)OCC(Cl)=C(Cl)Cl)Nc1ccc(F)cc1,outcome,[3],inactive
same,outcome,[4],inactive
same,outcome,[5],inactive
same,outcome,[6],inactive
same,outcome,[7],inactive
CO[C@@H]1CN(C)C(=O)c2ccc(NC(C)=O)cc2OC[C@@H](C)N(C(=O)Cc2cccnc2)C[C@H]1C,outcome,[1],inactive
same,outcome,[2],inactive
CN(CC(=O)Nc1cccc(F)c1)C(=O)CCCc1cccs1,outcome,[3],inactive
same,outcome,[4],inactive
same,outcome,[5],inactive
same,outcome,[6],inactive
same,outcome,[7],inactive
COc1ccc(C2Nc3ccccc3C(=O)N2c2ccc(F)cc2)cc1CSc1ccccn1 (configuration not stated),outcome,[3],inactive
same,outcome,[4],inactive
CCCCCCCCC(=O)NCCOc1ccccc1,outcome,[3],inactive
same,outcome,[4],inactive
same,outcome,[5],inactive
same,outcome,[6],inactive
same,outcome,[7],inactive
N/C(=N\OS(=O)(=O)c1cccc([N+](=O)[O-])c1)c1ccncc1,outcome,[3],inactive
same,outcome,[4],inactive
same,outcome,[5],inactive
same,outcome,[6],inactive
same,outcome,[7],inactive
COC(=O)C1=C(C)N(Cc2ccccc2)C(=S)NC1c1ccc(Cl)cc1 (configuration not stated),outcome,[1],inactive
same,outcome,[2],inactive
O=[N+]([O-])c1cccnc1S(=O)(=O)c1ccccc1,"activity change, negative = inhibition",[3],-21.1% [at 8 µM] (inactive)
COc1ccc(CNC(=S)NCc2ccc(OC(C)C)cc2)cc1,outcome,[1],inactive
same,outcome,[2],inactive
CCOc1ccc2ccccc2c1/C=N\NC(=O)OC,outcome,[3],inactive
same,outcome,[4],inactive
COc1cccc(NC(=S)N2CCC(Cc3ccccc3)CC2)c1,outcome,[1],inactive
same,outcome,[2],inactive
O=C(CSc1ncccc1-c1nc2ccccc2[nH]1)N1CCc2ccccc21,outcome,[3],inactive
Cn1c(SCC(=O)c2ccccc2)nnc1-c1ccccn1,outcome,[3],inactive
CCOc1ccc2c(CC)cc(=O)oc2c1OCC,outcome,[3],inactive
same,outcome,[4],inactive
same,outcome,[5],inactive
same,outcome,[6],inactive
same,outcome,[7],inactive
O=C(C[C@@H]1C=C[C@H](NC(=O)Nc2ccc(C(F)(F)F)cc2)[C@H](CO)O1)NCCN1CCCC1,outcome,[3],inactive
same,outcome,[4],inactive
same,outcome,[5],inactive
same,outcome,[6],inactive
same,outcome,[7],inactive
same,outcome,[8],inactive
same,max activity,[9],"7.59% [at 2.1 µM, hits give low values] (inactive)"
same,outcome,[10],inactive
same,outcome,[11],inactive
same,outcome,[12],inactive

# Source: PubChem BioAssay
